# Source: PubChem BioAssay (NCI)
# About 83,000 compounds went through this panel and 20% of them were active in at least one assay; those are over-represented in the sample as a whole.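 Percent growth is the endpoint: 0 to 100 indicates growth inhibition (40 means 60% inhibition), 0 means no net growth, and negative values indicate cell death.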 Values without a mark were called inactive. The source made the active and inactive calls. Rule for the calls: active = growth percent below 10; inactive = the rest.
# Columns and labels:
# Experiment in all cases: NCI-60 one-dose screen, 48 h (100 = growth as untreated, 0 = no growth, -100 = all killed)
# Conditions in all cases: 10 µM unless noted
# [1] = system: NCI-H23 lung
# [2] = system: NCI-H226 lung
# [3] = system: NCI-H322M lung
# [4] = system: HOP-62 NSCLC
# [5] = system: NCI-H460 lung
# [6] = system: HOP-92 NSCLC
# [7] = system: NCI-H522 lung
# [8] = system: A549/ATCC NSCLC
# [9] = system: 786-0 renal
# [10] = system: COLO 205 colon
SMILES,growth [1],growth [2],growth [3],growth [4],growth [5],growth [6],growth [7],growth [8],growth [9],growth [10]
N/C(=N\N=C\c1ccc([N+](=O)[O-])cc1)c1c(N)nc(=S)[nH]c1-c1ccc(Cl)cc1Cl,90.2%,82.1%,100%,57%,114%,2.04% (active),78.5%,101%,54.1%,115%
Cc1c(C(=O)NNC(=O)Nc2ccc(Cl)cc2)nnn1-c1ccc(Br)cc1,102%,103%,90.3%,97.1%,107%,92.8%,96.4%,96.9%,96.7%,107%
O=C(/C=C/Nc1ccc(Cl)cc1)c1ccc2c(c1)Nc1ccccc1S2,33.1%,8.89% (active),59.5%,-27.5% (active),13.3%,13.6%,34.9%,43.1%,-6.27% (active),62.5%
O=C(c1ccc(Cl)cc1)c1ccc(OCCCN2CCN(c3ccncc3)CC2)cc1,38.4%,49.4%,82.1%,38.7%,48.6%,14.9%,52.6%,55.5%,33.5%,-49.7% (active)
CN(C)CCn1c2ccccc2c2nc3cc4ccccc4cc3nc21,16.6%,26.8%,29.6%,38.3%,-52.1% (active),43.4%,27.5%,-68% (active),-44.3% (active),17.1%
COc1cc(C2CC(c3cc(OC)c(OC)c(OC)c3)=NN2C(C)=O)ccc1OCc1ccccc1 (stereo not given),47.2%,28%,59.8%,70.2%,24.3%,-4.8% (active),26.8%,31.8%,34%,10.9%
Cc1sc(C(NC(=O)OCCn2c([N+](=O)[O-])cnc2C)C(F)(F)Cl)nc1-c1ccc(OC(F)(F)F)cc1 (stereo not given),-92% (active),-65.2% (active),-92.4% (active),-89.7% (active),-29.2% (active),-82% (active),-86.1% (active),-81.3% (active),-91.3% (active),-74.2% (active)
NS(=O)(=O)c1ccc(-n2cc(-c3cccc(NC(=O)c4cc(N5CCOCC5)cc(C(F)(F)F)c4)c3)nn2)cc1,54.7%,26.2%,71.4%,12.9%,64.3%,9.47% (active),38.2%,76.7%,44.9%,76.9%
COc1ccc2[nH]cc(-c3nc(N)nnc3-c3cn(C)c4ncccc34)c2c1,69.9%,66.4%,69.6%,62.4%,25%,81.2%,34.3%,51.2%,64.2%,44.5%
CN1CCN(c2ccc(C(=O)/C=C/c3ccc(Br)cc3)cc2)CC1,52.4%,12.6%,62.8%,22.1%,64.4%,13.2%,52.8%,7.46% (active),19.5%,-14.7% (active)
O=C1NC(=O)c2c1c1c3cc(Br)ccc3[nH]c1c1oc3ccc(F)cc3c21,-23.6% (active),-0.591% (active),-11.8% (active),-42% (active),-82.6% (active),-53.2% (active),-61.6% (active),53.5%,-40.8% (active),30.1%
N#Cc1c(-c2cccc(Cl)c2Cl)cc(-c2c[nH]c3ccccc23)[nH]c1=O,70.2%,8.48% (active),76.5%,80.1%,85.6%,-0.53% (active),70.2%,67.2%,16.9%,105%
Cc1cc(=O)oc2cc(OCCCOc3ccc(/C=C/C(=O)Nc4ccccc4N)cc3)ccc12,45.2%,18.4%,54.7%,16.7%,14.5%,43.4%,-13.8% (active),25.8%,26.1%,-53.6% (active)
